Results with a measured potency or affinity are listed apart. Results filed as inconclusive are left out. Active and inactive are the calls of the source. Unless noted, no rule for the calls is given here.
Key:
[1] = cytotoxicity in PAX8-dependent RMG-1 cells, dose response, cell-based, cherry-pick (AID 687029;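 active = signal drop whose fitted half-maximal concentration is at most twice the top valid dose, in every test run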;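 also: cells exposed to compound for 96 hours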)
[2] = cytotoxicity in IOSE-T80 ovarian epithelial cells, dose response, selectivity assay for PAX8 inhibitor project, cell-based, cherry-pick (AID 687032;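 active = fitted half-maximal concentration for viability loss no higher than twice the top valid dose, in every repeat run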;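 also: cells exposed to compound for 96 h before reading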)
[3] = inhibitors of CMV-promoter luciferase reporter, dose response, counter-screen for Pax8 inhibitor project, cell-based, HEK293, luminescence, dry powder (AID 743020;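 active = signal-lowering compounds whose fitted half-maximal concentration is at or below twice the top tested dose in every run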;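 also: HEK293 cells stably expressing the CMV luciferase reporter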)
[4] = non-specific cell cytotoxicity, dose response, cytotoxicity control for PAX8 inhibitor project, plate reader, dry powder samples (AID 743021)
[5] = IOSE-T80 ovarian epithelial cell cytotoxicity, dose response, cytotoxicity control for PAX8 inhibitor project, plate reader, dry powder samples (AID 743045);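 also: more negative values mean more cell killing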
[6] = A2780 ovarian cancer cell cytotoxicity, dose response, cytotoxicity control, plate reader, dry powder samples (AID 743046)

Measured: outcome

C[C@@H]1CN([C@H](C)CO)C(=O)c2cc(NC(=O)CCC(F)(F)F)ccc2O[C@@H](C)CCCCO[C@@H]1CN(C)Cc1ccc(Cl)c(Cl)c1
not listed: [6]
inactive: all other assays above

C[C@@H]1CCCCO[C@H](CN(C)Cc2ccc(C(F)(F)F)cc2)[C@H](C)CN([C@@H](C)CO)C(=O)c2cc(NC(=O)Nc3ccc4c(c3)OCO4)ccc2O1
not listed: [6]
inactive: all other assays above

C[C@@H]1CCCCO[C@H](CN(C)Cc2ccc(Cl)c(Cl)c2)[C@@H](C)CN([C@@H](C)CO)C(=O)c2cc(NC(=O)Nc3ccc(F)cc3)ccc2O1
not listed: [6]
inactive: all other assays above

COc1cccc(-c2ccc3c(c2)[C@H]2[C@H](CCN2S(=O)(=O)c2ccccc2OC)[C@@H](CO)N3C)c1
inactive: all assays above

C[C@@H]1CCCCO[C@H](CN(C)Cc2ccc(C(F)(F)F)cc2)[C@H](C)CN([C@H](C)CO)C(=O)c2cc(NC(=O)Cc3ccccc3)ccc2O1
inactive: all assays above

Cc1ccc(S(=O)(=O)Nc2ccc3c(c2)C(=O)N([C@@H](C)CO)C[C@H](C)[C@@H](CN(C)Cc2ccc(C(F)(F)F)cc2)OCCCC[C@H](C)O3)cc1
not listed: [6]
inactive: all other assays above

C[C@H](CO)N1C[C@H](C)[C@H](CN(C)S(=O)(=O)c2ccc(Cl)cc2)OCc2ccccc2-c2c(n(C)c3ccccc23)C1=O
inactive: all assays above

COc1ccc(S(=O)(=O)Nc2ccc3c(c2)C(=O)N([C@H](C)CO)C[C@@H](C)[C@@H](CN(C)Cc2ccc(C(F)(F)F)cc2)OCCCC[C@@H](C)O3)cc1
not listed: [6]
inactive: all other assays above

C[C@H]1CCCCO[C@@H](CN(C)Cc2ccc(C(F)(F)F)cc2)[C@@H](C)CN([C@@H](C)CO)C(=O)c2cc(NC(=O)Nc3ccc4c(c3)OCO4)ccc2O1
inactive: all assays above

COc1cccc(-c2ccc3c(c2)[C@@H]2[C@@H](CCN2S(=O)(=O)c2ccccc2OC)[C@H](CO)N3C)c1
inactive: all assays above

COc1ccccc1S(=O)(=O)N(C)C[C@H]1Oc2cc(C#CCC3CCCC3)ccc2S(=O)(=O)N([C@H](C)CO)C[C@H]1C
not listed: [6]
inactive: all other assays above

O=C(c1ccccc1F)N1CC(=O)N2[C@@H](CO)[C@@H](c3ccc(C#Cc4ccc(F)cc4)cc3)[C@@H]2C1
inactive: all assays above

O=C(c1cc(-c2cccs2)on1)N1CCN(C(c2ccccc2)c2ccccc2)CC1
inactive: all assays above

C[C@H]1CCCCO[C@@H](CN(C)Cc2ccccc2)[C@@H](C)CN([C@@H](C)CO)C(=O)c2cc(NC(=O)Nc3ccc(C(F)(F)F)cc3)ccc2O1
inactive: all assays above

COc1ccc(S(=O)(=O)Nc2ccc3c(c2)C(=O)N([C@H](C)CO)C[C@H](C)[C@@H](CN(C)S(=O)(=O)c2ccc(F)cc2)OCCCC[C@H](C)O3)cc1
not listed: [6]
inactive: all other assays above

C[C@@H]1CN([C@@H](C)CO)C(=O)c2cc(NC(=O)Nc3ccc(C(F)(F)F)cc3)ccc2O[C@H]1CN(C)C(=O)Nc1ccc(C(F)(F)F)cc1
inactive: all assays above

O=C(Nc1cccc(F)c1)N1CCCCN2[C@@H](CO)[C@@H](c3ccc(C#Cc4ccccc4)cc3)[C@@H]2C1
inactive: all assays above

Source: PubChem BioAssay
